Laboratory results taken from PubChem BioAssay.

These molecules were tested on PRMT1 (protein arginine N-methyltransferase 1) (assay: small molecules binding arginine methyltransferase PRMT1 – biochemical, small-molecule microarray, 635 nm fluorescence, primary screen (AID 1088;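 note: binding of Prmt1 protein to compounds spotted on small-molecule microarray slides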)). Settings: higher = more signal.

Question: With `O=C(O)C1=CC[C@H]2C(=O)N(c3ccccc3)C(=O)[C@@H]12` as the molecule, how does the composite z-score read?
Answer: 0.964

Question: Which composite z-score does the source give for `C=CC[C@H](OC(=O)Nc1ccc(SC)cc1)c1ccc(O)c(F)c1` here?
Answer: -0.487

Question: `COC(=O)C1(CC(C)C)C=C2C(=C(C)C(=O)C2C)CN1` (centres undefined) was tested. Which composite z-score did it give?
Answer: -0.999

Question: With `[N-]=[N+]=NCc1ccccc1C[C@]1(C(=O)N2CCCCC2)COC(c2ccc(OCCCO)cc2)=N1` as the molecule, how does the composite z-score read?
Answer: 1.57

Question: For `C=C[C@H](C)[C@@H](OC(=O)Nc1ccc(SC)cc1)c1ccc(OCCO)cc1`, which composite z-score is on record?
Answer: 0.191

Question: For `COC(=O)Cn1c(C(=O)N(C)C)cc2c1C[C@H]1CN(C(=O)c3ccccc3)[C@@](Cc3ccccc3)(C(=O)OC)[C@@H]21`, which composite z-score is on record?
Answer: -0.858

Question: With `O=C1c2ccccc2[C@](Cc2ccccc2I)(C(=O)NCCN2CCOCC2)[C@H](c2ccc(CO)cc2)N1Cc1ccccc1C(F)(F)F` as the molecule, how does the composite z-score read?
Answer: 1.56

Question: `Cc1ccc(S[C@]2(C(=O)NCCN3CCOCC3)CC(=O)N(C(C)C)[C@@H]2c2ccc(CO)cc2I)cc1` was tested. Which composite z-score did it give?
Answer: 1.5

Question: For `C=C(CCCC)C(=O)CC[C@H](OC(=O)c1ccccc1-c1ccccc1C(=O)O)c1cccc(OCCO)c1`, which composite z-score is on record?
Answer: 0.317

Question: With `[N-]=[N+]=Nc1ccccc1C[C@@]1(C(=O)NCc2ccccc2)N=C(c2ccc(OCCCO)cc2)O[C@@H]1c1ccccc1` as the molecule, how does the composite z-score read?
Answer: 1.54

Question: `C=CCNC(=O)[C@@H]1[C@H]2C(=O)O[C@H](c3ccccc3)[C@H](c3ccccc3)N2[C@H](c2ccc(OCCO)cc2)[C@@]12C(=O)Nc1ccc(C#CC3=CCCCC3)cc12` was tested. Which composite z-score did it give?
Answer: 1.54

Question: For `CC(C)C[C@@H]1NC(=O)[C@H]2C[C@@H](C(=O)O)[C@@H](c3cccc(OCCO)c3)N2C1=O`, which composite z-score is on record?
Answer: 0.779

Question: How did the composite z-score turn out when `CC(C)c1ccc(NN2C(C(O)C(C)c3ccccc3)C=CC3C(=O)N(c4ccccc4)C(=O)C32)cc1` (centres undefined) was run?
Answer: 1.57

Question: How did the composite z-score turn out when `Cc1ccc(S(=O)(=O)N2[C@@H](c3ccccc3)C(C(=O)O)=C[C@H]2C(C)(C)C)cc1` was run?
Answer: 1.55

Question: Which composite z-score does the source give for `CCOC(=O)C1=CC[C@@H](c2ccccc2)N(S(=O)(=O)c2ccc(C)cc2)[C@@H]1C#N` here?
Answer: 0.712

Question: `COCCOC(=O)N1C(=O)[C@@]2(c3cc(C#CCC(C(=O)OC)C(=O)OC)ccc31)[C@H](C(=O)N1CCc3cc(OC)c(OC)cc3C1)[C@H]1C(=O)O[C@H](c3ccccc3)[C@H](c3ccccc3)N1[C@@H]2c1ccccc1OCCO` was tested. Which composite z-score did it give?
Answer: 1.53

Question: How did the composite z-score turn out when `CN(C)CCCC[C@@H]1NC(=O)[C@H]2C[C@@H](C(=O)NCCCCCCNC(=O)CS)[C@@H](c3cccc(OCCO)c3)N2C1=O` was run?
Answer: -0.174

Question: With `COc1cc2c(cc1O)C(C)N(Cc1sc3ccccc3c1Cl)CC2` (centres undefined) as the molecule, how does the composite z-score read?
Answer: -0.77

Question: `COCCOC(=O)N1C(=O)[C@@]2(c3cc(C#CCC(C(=O)OC)C(=O)OC)ccc31)[C@H](c1ccc(O)cc1)N1[C@H](c3ccccc3)[C@H](c3ccccc3)OC(=O)[C@H]1[C@@H]2C(=O)N1CCc2cc(OC)c(OC)cc2C1` was tested. Which composite z-score did it give?
Answer: 1.54

Question: With `CCOC(=O)C1=CCC(c2ccncc2)N(S(=O)(=O)c2ccc(C)cc2)C1` (centres undefined) as the molecule, how does the composite z-score read?
Answer: 1.36

Question: With `COC(=O)[C@@]1(Cc2ccc(F)cc2)[C@H]2c3cc(C(=O)N4CCCC4)n(Cc4ccc(C(F)(F)F)nc4)c3C[C@H]2CN1C(=O)c1ccccc1` as the molecule, how does the composite z-score read?
Answer: 0.428

Question: Which composite z-score does the source give for `CC(C)(C)OC(=O)CC[C@@]1(C(N)=O)N=C(c2ccc(OCCCO)cc2)O[C@@H]1c1ccccc1CN=[N+]=[N-]` here?
Answer: -0.319

Question: For `C=CCNC(=O)[C@H]1[C@@H]2C(=O)O[C@@H](c3ccccc3)[C@@H](c3ccccc3)N2[C@@H](c2ccc(OCCO)cc2)[C@]12C(=O)N(C(=O)OCCOC)c1ccc(C#CCC(C(=O)OC)C(=O)OC)cc12`, which composite z-score is on record?
Answer: 1.54

Question: How did the composite z-score turn out when `C=CCOC(=O)[C@H]1[C@@H]2C(=O)O[C@@H](c3ccccc3)[C@@H](c3ccccc3)N2[C@@H](c2ccc(OCCOC(=O)[C@@H]3C[C@@H]4C(=O)N[C@@H](Cc5ccccc5)C(=O)N4[C@@H]3c3ccc(O)cc3)cc2)[C@]12C(=O)Nc1ccc(I)cc12` was run?
Answer: 1.34

Question: For `CCN1C(=O)C2CC(=O)C3C(CN(S(=O)(=O)c4ccc(C)cc4)C3c3ccc(C)cc3)C2C1=O` (centres undefined), which composite z-score is on record?
Answer: 0.751

Question: With `C=C(C)C1CN([C@H](CO)c2ccccc2)C(=O)/C1=C\c1ccccc1` (some centres undefined) as the molecule, how does the composite z-score read?
Answer: 0.464

Question: Which composite z-score does the source give for `C=C(COC)C(=O)CC[C@H](OC(C)=O)c1ccc(CO)o1` here?
Answer: -0.451

Question: `COC(=O)C(CC#Cc1ccc2c(c1)[C@]1(C(=O)N2)[C@H](C(=O)NC[C@H](O)c2ccccc2)[C@H]2C(=O)O[C@H](c3ccccc3)[C@H](c3ccccc3)N2[C@@H]1c1ccc(O)cc1)C(=O)OC` was tested. Which composite z-score did it give?
Answer: 0.356

Question: Which composite z-score does the source give for `C=C[C@H](OC)[C@@H](O)c1ccc(OC)c(O)c1` here?
Answer: -1.84
